From the supplement of paper PMC3334620
The full ranking holds about 33,000 sequences; the median of “E-score (-0.5 to 0.5)” is about -0.017, and the highest 2% start at about 0.3. The list comes from a sample in which the highest values are over-represented; it also holds similar and randomly drawn sequences.

Target: T1, Sut1 (UniProt P53032)
T1 sequence: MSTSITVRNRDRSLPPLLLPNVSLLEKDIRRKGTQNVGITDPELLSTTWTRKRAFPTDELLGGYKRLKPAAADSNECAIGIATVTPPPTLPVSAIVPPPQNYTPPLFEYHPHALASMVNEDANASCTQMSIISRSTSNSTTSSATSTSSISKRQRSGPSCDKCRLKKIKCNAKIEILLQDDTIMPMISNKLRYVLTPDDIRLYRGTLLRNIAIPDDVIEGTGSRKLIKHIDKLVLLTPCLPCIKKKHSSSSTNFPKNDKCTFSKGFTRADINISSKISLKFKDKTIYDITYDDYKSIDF
Assay: PBM E-score (8-mer binding enrichment) (E-score (-0.5 to 0.5)); higher = stronger / more preferred TF binding
Details: protein concentration: 200 nM; construct: GST-full length
Procedure, shortened: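 Using PURExpress in vitro transcription/translation, GST-tagged yeast transcription factors were made in full-length or DNA-binding-domain form. These were applied at about 100-200 nM to double-stranded universal all-10-mer Agilent arrays, and bound protein was detected with fluorescent anti-GST. Scans were normalised with masliner before the Universal PBM Analysis Suite assigned E-scores to ungapped eight-base words pooled with their reverse complements.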

| Sequence | PBM E-score |
| --- | --- |
| ATCCGATC | 0.18 |
| GGCTCCCC | -0.226 |
| ATGGGGAA | -0.0455 |
| CCCTGGGC | -0.324 |
| TAAAATAA | 0.213 |
| AGCAGTTC | 0.0132 |
| AGGACTAG | -0.0577 |
| AAAATAAC | 0.12 |
| CAAGATTA | 0.132 |
| ATTTAACA | 0.213 |
| AAACTCCA | 0.297 |
| AGTTTTTG | 0.28 |
| CTCCGATA | 0.432 |
| CGTACTCC | 0.348 |
| GCGGAGCA | 0.152 |
| ATTCATAA | 0.127 |
| CTATCTCC | 0.114 |
| GGACTTCA | 0.321 |
| AGGCTACG | -0.345 |
| GAGAAGGC | -0.0615 |
| CTCCGCAC | 0.306 |
| TCCGGGAA | 0.356 |
| AAATAACT | 0.228 |
| TCGGAACA | 0.303 |
| AGGACTAC | -0.118 |

| Sequence | PBM E-score |
| --- | --- |
| GATGCTCC | 0.17 |
| AAGACTAA | 0.0716 |
| ATCCCGGG | -0.07 |
| AAAAGGCA | 0.114 |
| ATAACGGG | 0.0139 |
| GCCCGAAA | 0.111 |
| CAGTTGGC | -0.162 |
| TAAACGGA | 0.321 |
| AGAGCACA | -0.0607 |
| GGTCCGCA | 0.241 |
| ATATACTA | 0.305 |
| GCCTTGCC | -0.155 |
| CCCCCGGG | -0.174 |
| CGTTGCGC | -0.153 |
| AGTATAAC | 0.185 |
| ACAGTCAA | -0.0644 |
| GCTCTTAC | 0.132 |
| AACTCGGT | 0.0362 |
| AGTTTTAA | 0.341 |
| ATTTCGAG | 0.164 |
| ACGTAACT | 0.009 |
| CCGAGTTC | 0.0827 |
| ATGGGAAA | 0.0371 |
| ACGGAGTA | 0.473 |
| ATAGCCCC | -0.325 |

| Sequence | PBM E-score |
| --- | --- |
| AATCCCAG | 0.0474 |
| CAGGAGAA | 0.0231 |
| AGCAAATG | -0.0134 |
| CTCCGCGA | 0.35 |
| GTGAACCA | 0.00963 |
| CAATCGAG | -0.309 |
| AAAAGATG | 0.0556 |
| GCAGTAAC | -0.144 |
| AGATCGTC | -0.0781 |
| ATTGAAAC | 0.184 |
| GTCCGTAA | 0.342 |
| CTGCTGTA | -0.0764 |
| AAACAAAA | 0.197 |
| AAAATGAC | 0.157 |
| ACCGACAC | 0.0514 |
| CTCGGATC | 0.204 |
| AGGATGCG | -0.116 |
| CACACCGG | 0.0539 |
| ATCTATAG | 0.11 |
| CGGAGAGC | 0.109 |
| ATTTTCGC | 0.0665 |
| CGACGGAC | 0.349 |
| ACATCTAT | 0.17 |
| GATTTCAA | 0.147 |
| CACCGGTC | -0.223 |

| Sequence | PBM E-score |
| --- | --- |
| AGAACCTC | -0.0985 |
| ATTACTCC | 0.318 |
| CTCCGGAA | 0.442 |
| CGAGGGTC | -0.194 |
| GCTTCCGA | 0.303 |
| GTATATAA | 0.277 |
| ACCAGAGT | -0.256 |
| TTCCGAAA | 0.291 |
| AACAAATA | 0.201 |
| CAATCTAG | -0.0129 |
| AAAATTAC | 0.237 |
| GCTTCGGA | 0.324 |
| ATAATTAC | 0.283 |
| GATCCGGC | 0.0532 |
| TCCCGGAA | 0.228 |
| CCGGGTAA | 0.136 |
| GTCACAAC | -0.0323 |
| ATTTAATC | 0.307 |
| AAATTCCG | 0.337 |
| GGGAGTAC | -0.064 |
| AGTCTATG | -0.11 |
| AAAACTCG | 0.199 |
| ACGGACAG | -0.0929 |
| ATAATTTG | 0.249 |
| AGGGGCGG | -0.158 |

| Sequence | PBM E-score |
| --- | --- |
| AGATTAAA | 0.324 |
| AAAAAACT | 0.198 |
| ACAGTCCG | 0.312 |
| ACTCCCCG | 0.196 |
| AATACTCC | 0.199 |
| AGTCCAGA | 0.0785 |
| CATATATG | 0.0281 |
| ACGCACTA | -0.0472 |
| TGTCTGAA | 0.0592 |
| AAGCTTAT | 0.0714 |
| GCATACAA | 0.0888 |
| CCCTCAAA | -0.0431 |
| AATTTTAA | 0.295 |
| ATTTTCGA | 0.0872 |
| GCCAAGGC | -0.29 |
| AGCCTAGA | -0.224 |
| AGTATAAA | 0.302 |
| GTCTCGTA | -0.0582 |
| ATCCGTAA | 0.183 |
| CCGGAGCG | 0.234 |
| CAATGGGG | -0.163 |
| CGGAGACC | 0.315 |
| GATAAAAA | 0.263 |
| CGGCTTTA | 0.0621 |
| GCTTCGCA | -0.197 |

| Sequence | PBM E-score |
| --- | --- |
| CCATTATA | 0.135 |
| AAATGTAT | 0.304 |
| ATAAACTC | 0.315 |
| AATCACAT | 0.139 |
| AGATTAAT | 0.222 |
| GCCCGGTA | -0.187 |
| GAGTTGAA | 0.18 |
| ATCAATTG | 0.197 |
| AAAGTCAG | 0.00828 |
| GTCTCCGA | 0.338 |
| GAGGCTCC | 0.0186 |
| GAATGATA | 0.259 |
| AGGGGTTA | -0.273 |
| CCCGGAAC | 0.129 |
| ATTAACAA | 0.199 |
| ATCATTAA | 0.305 |
| ACAACTCA | 0.13 |
| CGGTGTCC | 0.0917 |
| TGTTCGAA | 0.103 |
| AAATGTAG | 0.0326 |
| CACCGGAC | 0.409 |
| AATTTAAT | 0.317 |
| ATCCGTGA | -0.119 |
| ACGGAGCT | 0.386 |
| AATTCCGG | 0.337 |

| Sequence | PBM E-score |
| --- | --- |
| TACTCCGA | 0.491 |
| CGGAGCGA | 0.325 |
| CACTAATA | 0.213 |
| CGGGGACA | -0.0417 |
| ATCTCCGA | 0.477 |
| AACCCTAC | -0.287 |
| GCAAGAGA | -0.196 |
| AGGGGTAT | -0.217 |
| CCCCATAA | -0.104 |
| AACCGGAA | 0.229 |
| CGACTCCA | -0.132 |
| GACTCGCC | -0.158 |
| CCCGATCA | -0.133 |
| GTAGGAGA | -0.0911 |
| CTAATTTC | 0.299 |
| ATTCTCCC | -0.0729 |
| AGCGGAGC | 0.137 |
| AAATTAAC | 0.236 |
| CAGCCTGC | -0.224 |
| ACTGGAAT | 0.0551 |
| GGGAATAC | -0.0577 |
| GTTTCGGA | 0.334 |
| GGGAATAA | 0.233 |
| GCTCCCTA | -0.123 |
